Rows were chosen to be rich in hits. Some 2.9% of all compounds tested hit in one or more screens of this group.
PLC-beta3 inh – human PLC-beta3 inhibitors, primary screen, biochemical, fluorescence. actives 0.18% (n = 370,000). Purified PLC-beta3, fluorogenic substrate. AID 720704, 2013. inhibition, % at 12.2 µM. 1-phosphatidylinositol 4,5-bisphosphate phosphodiesterase beta-3 (Homo sapiens), Q01970; in the data active = inhibition above about 11%;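 also: 0% = median of compound wells on plate and 100% = full blocker control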
Target sequence (Q01970 whole entry, looked up): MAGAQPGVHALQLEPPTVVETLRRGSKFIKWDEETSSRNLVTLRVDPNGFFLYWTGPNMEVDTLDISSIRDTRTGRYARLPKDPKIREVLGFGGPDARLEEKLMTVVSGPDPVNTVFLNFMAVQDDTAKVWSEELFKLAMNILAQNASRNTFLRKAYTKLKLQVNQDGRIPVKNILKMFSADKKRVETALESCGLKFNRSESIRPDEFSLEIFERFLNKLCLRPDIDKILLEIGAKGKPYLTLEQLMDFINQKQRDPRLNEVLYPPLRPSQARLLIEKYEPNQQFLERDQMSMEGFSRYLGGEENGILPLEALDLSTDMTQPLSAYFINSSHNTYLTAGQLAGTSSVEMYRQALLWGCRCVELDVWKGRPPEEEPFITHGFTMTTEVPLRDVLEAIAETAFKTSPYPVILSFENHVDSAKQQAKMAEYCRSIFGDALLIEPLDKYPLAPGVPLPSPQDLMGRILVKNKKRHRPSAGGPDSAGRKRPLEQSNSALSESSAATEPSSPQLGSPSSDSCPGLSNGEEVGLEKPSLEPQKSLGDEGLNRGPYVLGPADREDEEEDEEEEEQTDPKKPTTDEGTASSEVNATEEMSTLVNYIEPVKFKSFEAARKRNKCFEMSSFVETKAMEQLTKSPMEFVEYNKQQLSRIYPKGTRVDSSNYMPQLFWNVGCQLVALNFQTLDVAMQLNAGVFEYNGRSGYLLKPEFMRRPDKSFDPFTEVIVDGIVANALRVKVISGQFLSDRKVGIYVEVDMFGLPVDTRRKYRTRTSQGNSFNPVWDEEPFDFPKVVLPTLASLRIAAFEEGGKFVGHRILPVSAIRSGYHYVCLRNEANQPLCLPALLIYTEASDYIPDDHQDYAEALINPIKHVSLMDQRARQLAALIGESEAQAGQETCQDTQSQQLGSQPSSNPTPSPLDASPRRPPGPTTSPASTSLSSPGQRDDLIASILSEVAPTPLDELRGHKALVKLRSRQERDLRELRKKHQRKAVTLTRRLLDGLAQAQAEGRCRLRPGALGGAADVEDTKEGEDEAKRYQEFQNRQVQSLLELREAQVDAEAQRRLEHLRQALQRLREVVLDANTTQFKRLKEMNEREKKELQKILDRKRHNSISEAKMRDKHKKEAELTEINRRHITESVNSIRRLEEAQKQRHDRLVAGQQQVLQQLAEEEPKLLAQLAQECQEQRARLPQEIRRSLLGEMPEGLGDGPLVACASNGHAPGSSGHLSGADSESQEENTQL
PLCg1 inh – PLC-gamma1 enzyme inhibitors, primary screen, biochemical, fluorescence, purified enzyme; 1-phosphatidylinositol 4,5-bisphosphate phosphodiesterase gamma-1 (Homo sapiens), P19174; fluorogenic substrate; inhibition, % at 12.2 µM; actives 0.84% (n = 370,000); AID 720700, 2013
ADAM17 inh – ADAM17 inhibitors, primary screen, biochemical, QFRET. Disintegrin and metalloproteinase domain-containing protein 17 (Homo sapiens), P78536. recombinant ADAM17, EDANS/DABCYL FRET peptide cleavage. inhibition, % at 6.95 µM. actives 0.83% (n = 370,000). AID 720648, 2013;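 active = inhibition above the mean of compounds lying between control limits plus 3 SD, set per campaign, cut at about 8.5% in these data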;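 also: 0% = DMSO-only wells as the low control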
proKLK7 act – proKLK7 zymogen activators, primary screen, biochemical, fluorescence intensity; purified proKLK7, EDANS-DABCYL substrate fluorescence; 100% is mature enzyme control, 0% vehicle; AID 652039, 2013; actives 0.9% (n = 370,000); activation, % at 7 µM;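 active = activation above the mean of all tested compounds plus 3 SD, computed per campaign excluding outliers beyond control limits, cut at about 13% in these data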
ADAM10 inh – human ADAM10 inhibitors, primary screen, biochemical, QFRET, HTS | recombinant ADAM10, EDANS/DABCYL FRET peptide cleavage, 3 h | inhibition, % at 7 µM | AID 720582, 2013 | Disintegrin and metalloproteinase domain-containing protein 10 (Homo sapiens), O14672 | actives 0.62% (n = 370,000);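 active = inhibition above a per-campaign cutoff equal to the mean of compounds falling between control-based bounds plus 3 SD, cut at about 20% in these data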;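 also: 0% = DMSO wells while the 100% control is not disclosed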
PLCgamma1 ctr – PLC-gamma1 enzyme inhibitors, counter-screen for PLC-beta3 inhibitor project, biochemical, fluorescence. shares compounds with PLCg1 inh. purified PLC-gamma1, fluorogenic substrate. inhibition, % at 12.3 µM. actives 3.1% (n = 3,300). AID 743258, 2014
PLCb3 confirm – PLC-beta3 inhibitor confirmation, biochemical, fluorescence, purified enzyme | fluorogenic substrate fluorescence | actives 1% (n = 3,300) | inhibition, % at 12.3 µM | shares compounds with PLCg1 inh; in the data active = inhibition above about 11%
* marks the source's active call; other numbers are inactive results; . = no result given. Rule as the data show it, unless noted: active = inhibition above about 9.5%; inactive = the rest.

SMILES | PLC-beta3 inh | PLCg1 inh | ADAM17 inh | proKLK7 act | ADAM10 inh | PLCgamma1 ctr | PLCb3 confirm
CNc1nc(Cl)nc(Nc2ccccc2)n1 | 1.4 | -0.9 | -2.9 | -0.4 | -1.1 | . | .
COc1ccccc1NC(=O)O[C@@H]1CC[C@@]23CCCN2C(=O)CCC[C@H]3C1 | -2.5 | -1.5 | -5.9 | . | -8.2 | . | .
Cc1nnc2sc(SCC(=O)N3CCCCC3)nn2c1=O | -3.2 | 11.7* | -3.0 | -0.1 | 5.6 | -6.9 | -0.9
COc1cccc(NC(=O)c2ccccc2Oc2ccccc2)c1 | -4.9 | 9.8* | 7.9 | 0.0 | 15.4 | -9.6 | -8.1
FC(F)(F)c1cccc(N2CCN(C(=S)Nc3nccc4ccccc34)CC2)c1 | -55.6 | -2.6 | -10.3 | . | -22.3 | . | .
C[C@@H]1CCN(C2CC2)S(=O)(=O)c2c(cccc2N2CC[C@H](O)C2)O1 | 0.6 | -1.6 | -4.1 | 0.0 | -0.9 | . | .
CN(C)C(=O)CSc1nnc(CCN)o1 | 4.9 | 12.9* | 0.6 | 0.0 | 6.1 | -5.5 | -3.3
CCOc1ccc(-c2csc3ncn(-c4ccc(OC)cc4)c(=O)c23)cc1 | -4.5 | 10.5* | -7.2 | 0.2 | -3.6 | -16.2 | -12.3
CCc1cccc2c(N=O)c(O)[nH]c12 | 1.5 | 10.9* | -1.3 | 0.0 | 6.6 | -1.7 | 0.6
CCC(C)n1c(SCC(=O)NCc2ccco2)nnc1-c1cccc(S(=O)(=O)N2CCOCC2)c1 (stereo not drawn) | 2.9 | 12.4* | 3.0 | 0.3 | 0.1 | -7.9 | -6.2
COc1ccc(/C=N/n2c(-c3n[nH]c4c3CCC4)n[nH]c2=S)cc1OC | 8.8 | 1.5 | 8.4 | -0.2 | 3.9 | . | .
Cc1ccc(-c2cc(C(=O)NN=Cc3c(O)ccc4ccccc34)[nH]n2)cc1C | -41.1 | -29.6 | 0.0 | -69.0 | -3.1 | . | .
COC(=O)c1ccccc1NC(=O)CN(c1ccc(OC)cc1)S(C)(=O)=O | 14.4* | 3.8 | 4.2 | 0.1 | 7.7 | -3.5 | -0.8
CCCS(=O)(=O)NC(=O)C1(C)CCN(C(=O)c2cc(C)on2)C1 (stereo not drawn) | 5.9 | 9.5* | 7.3 | -0.2 | 5.4 | 0.4 | 0.4
O=[N+]([O-])c1ccc(C[n+]2cccc3ccccc32)cc1 | -15.3 | -5.9 | -0.3 | -0.1 | 4.8 | . | .
Cc1ccccc1NC(=O)Cc1nc(COC(=O)c2ccc([N+](=O)[O-])cc2)cs1 | -8.1 | -0.7 | -2.6 | 0.0 | -8.5 | . | .
COc1ccc(S(=O)(=O)N2CCC(C(=O)NCCN3CCOCC3)CC2)cc1 | -4.0 | 12.5* | 8.5 | -0.4 | 8.0 | -6.6 | -1.9
Cc1cc(Sc2nc(NC(C)C)nc(NC(C)C)n2)nc(Cl)n1 | -8.4 | 1.0 | -2.8 | 0.3 | 2.3 | . | .
COC(=O)CSc1nnc(-c2n[nH]c3c2CCC3)n1N | 2.0 | -0.5 | -2.3 | 0.3 | -4.9 | . | .
CC1(C(=O)Nc2ccccc2F)CCN1C(=O)Cc1cc(F)ccc1F (stereo not drawn) | 1.8 | -2.6 | -3.7 | -0.5 | -6.3 | . | .
O=C(NNS(=O)(=O)c1ccc(Cl)cc1)c1ccc(S(=O)(=O)N2CCCCC2)cc1 | 11.1* | 5.0 | 5.2 | 0.7 | 19.4 | -4.1 | -6.1
CCOc1ccc(CCNC(=O)C2CCCN(S(C)(=O)=O)C2)cc1OCC (stereo not drawn) | 13.2* | 3.0 | 0.9 | -0.3 | 6.6 | -0.6 | -2.1
Cc1nc2ccc(S(=O)(=O)NCC(=O)NCc3cccs3)cc2s1 | -0.3 | 0.6 | -4.2 | -0.5 | -13.2 | . | .
Cc1ccc(CN2CCC[C@]3(N[C@H](c4ccccc4)[C@@H]4C(=O)N(C)C(=O)[C@@H]43)C2=O)cc1 | 8.3 | 12.2* | 8.2 | -0.2 | 1.6 | -1.5 | -0.7
O=C(Cc1ccc([N+](=O)[O-])cc1)Oc1ccccc1 | 1.5 | 9.7* | -4.0 | -0.1 | -3.8 | -7.0 | -3.8
SMILES | PLC-beta3 inh | PLCg1 inh | ADAM17 inh | proKLK7 act | ADAM10 inh | PLCgamma1 ctr | PLCb3 confirm
Cc1cc(C(=O)N/N=C/C=C/c2ccccc2)n[nH]1 | 1.9 | 2.8 | -8.6 | -0.1 | -6.7 | . | .
O=C(O)C1C2C=CC(C3CC23)C1C(=O)O (stereo not drawn) | -1.5 | 10.1* | 3.1 | 0.3 | 1.2 | -4.7 | -4.0
CCNc1nc2c(c(=O)[nH]c(=O)n2C)n1CC(C)C | 2.9 | 0.9 | -0.1 | -0.3 | -1.9 | . | .
CC(C)Sc1nc2c(c(=O)[nH]1)C(c1cccs1)C1=C(CC(C)(C)CC1=O)N2 (stereo not drawn) | -39.5 | -30.0 | -18.3 | -1.1 | -77.9 | . | .
O=C(NCCN1CCC(Cc2ccccc2)CC1)C1CCCN(S(=O)(=O)c2ccccc2)C1 (stereo not drawn) | 3.6 | 4.0 | 0.6 | 0.2 | 1.1 | . | .
COc1ccc(CCNC(=O)C2CCN(S(=O)(=O)c3cnc[nH]3)CC2)cc1OC | -0.8 | -2.4 | -4.1 | -0.3 | -1.2 | . | .
CC1=C(C(=O)N(C)C)CC(CC(=O)NCC2CCCCC2)C(=O)N1CCC1=CCCCC1 (stereo not drawn) | 4.2 | 11.4* | 0.0 | 0.4 | 2.2 | -2.9 | -0.2
Cc1cccc(-c2noc(C(C)NC(=O)c3ccco3)n2)c1 (stereo not drawn) | 2.2 | 13.1* | 3.4 | 0.0 | -0.9 | 3.7 | -0.7
OCCCN1CCC2(CCC(c3ccccc3)CC2)C1 (stereo not drawn) | 0.7 | 1.2 | 5.9 | 0.0 | 16.3 | . | .
CCCCCCNC(=O)O[C@@]12CN(S(=O)(=O)c3ccc(C)cc3)C[C@]1(O)Cn1c(=O)n(CCCCCC)c(=O)n1C2 | 3.0 | -0.8 | -1.3 | 0.6 | -5.7 | . | .
CCC1CCCCN1CCCNC(=O)c1cn(C)c2ccc(S(=O)(=O)N(C)C3CCCCC3)cc2c1=O (stereo not drawn) | -8.8 | 12.2* | 1.2 | -1.0 | 3.3 | -5.7 | 0.7
CCc1cccc(NC(=S)Nc2ccc(CN3CCOCC3)cc2)c1 | 2.1 | 9.8* | 4.2 | 0.4 | 5.8 | -3.7 | -0.6
CCOc1ccccc1Nc1cc(C)c2cccc(C)c2n1 | -59.0 | -44.6 | -20.8 | -16.3 | -35.9 | . | .
Cc1ccc(SCc2ccc(C(=O)Nc3cc([N+](=O)[O-])ccc3C)cc2)cc1 | 5.9 | 11.6* | 8.6 | 0.1 | 9.1 | -1.7 | -1.3
Cc1ccc(C(C)C)cc1S(=O)(=O)NCc1cccnc1 | 3.3 | 9.9* | 1.6 | -0.1 | 8.9 | -5.9 | -3.6
COc1ccc([N+](=O)[O-])cc1N1C(=O)c2cccnc2C1=O | -1.7 | 4.1 | 2.3 | -0.2 | 5.8 | . | .

Assay outcomes as filed in PubChem BioAssay.
